Measurements from PubChem BioAssay (Tox21).
Inconclusive results are not listed. A call without a number means that no potency is given here. Active and inactive are the calls of the source. Calls come from the whole dose curve; as a rule, active = well fitted cell-killing curve with a large enough effect in the repeat runs; inconclusive = weak or mixed curves, or effect the other way; inactive = no such curve, though single readings can be large or run the other way.

Experiment: qHTS assay to identify small molecule antagonists of the thyroid receptor (TR) signaling pathway - cell viability counter screen (AID 743064); note: nearly all actives have a fitted effect of over 50% in size
Conditions: GH3.TRE-Luc viability, CellTiter-Fluor, 24 h; series mostly up to 70.3 µM
Source text: National Center for Advancing Translational Sciences [NCATS]
NIH Chemical Genomics Center [NCGC]
U.S. Environmental Protection Agency [EPA]
National Institutes of Environmental Health Sciences [NIEHS]
National Toxicology Program [NTP]
U.S. Food and Drug Administration [FDA]
Thyroid receptor (TR), a nuclear hormone receptor, plays an important role in development, proliferation, differentiation, metabolism, brain function, and cardiovascular system. […] To profile the Tox21 10K compound library in TR signaling, a cell-based GH3-TRE-Luc assay (GH3.TRE-Luc cell line, developed by the laboratory of Dr. Albertinka J. Murk, Wageningen University) was used to measure the inhibition of TR. GH3 (rat pituitary tumor) cells stably expressing a TR activity sensor consisting of two TR response elements and a luciferase reporter gene. The cytotoxicity of the Tox21 compound library against the GH3.TRE-Luc cell line was tested in parallel by measuring the cell viability using CellTiter-Fluor assay (Promega, Madison, WI) in the same wells.
Tox21 Assay Protocol Summary:
GH3.TRE-Luc cells were dispensed at 1500 cells/4 uL/well into 1536-well white solid bottom plates using a Multidrop Combi dispenser (Thermo Fisher Scientific Inc., Waltham, MA). After the assay plates were incubated at 37 C for 4 hours, 23 nL of library compound or DMSO controls was transferred to the assay plates by a pintool station (Kalypsys, San Diego, CA), followed by addition of 1 ul of T3 (1 nM, final concentration in the wells) to stimulate TR transactivation. The assay plates were incubated at 37 C for 23.5 h, and then 1 uL of CellTiter-Fluor reagent (Promega, Madision, WI) of measuring cytotoxicity was added to each well using a Bioraptr Flying Reagent Dispenser (FRD) workstation (Beckman Coulter, Indianapolis, IN, USA). The plates were incubated at 37C and 5% CO2 for additional 30 min, and fluorescence intensity was measured by a ViewLux plate reader (PerkinElmer, Shelton, CT).
Potency is the fitted concentration of half-maximal effect.

Row | Structure (SMILES) | Potency
1 | CC[N+](CC)(CCNC(=O)C(=O)NCC[N+](CC)(CC)Cc1ccccc1Cl)Cc1ccccc1Cl | inactive
2 | CC(C)Nc1cccnc1N1CCN(C(=O)c2cc3cc(NS(C)(=O)=O)ccc3[nH]2)CC1 | inactive
3 | Cc1cc(=O)c2c(O)c3c(O)cc(=O)c4c3c3c(cc(O)c1c23)C(C)(C)C=4O | 0.841 µM (active)
4 | CC(O)c1ccccc1 (stereo not given) | inactive
5 | CCOc1ccc(Cc2nccc3cc(OCC)c(OCC)cc23)cc1OCC | inactive
6 | O=C(/C=C/c1ccc(O)c(O)c1)O[C@@H]1C[C@@](OC(=O)/C=C/c2ccc(O)c(O)c2)(C(=O)O)C[C@@H](O)[C@@H]1O | inactive
7 | NC(=O)c1ccncc1 | inactive
8 | Clc1ccc(Nc2nnc(Cc3ccncc3)c3ccccc23)cc1 | inactive
9 | CCC(=O)C1CC(C(C)C)CC=C1C (stereo not given) | inactive
10 | Cc1ccc(C(C)(C)O)cc1 | inactive
11 | C[C@]1(Cn2ccnn2)[C@H](C(=O)O)N2C(=O)C[C@H]2S1(=O)=O | inactive
12 | CCC(=O)OC | inactive
13 | O=C1NCCN1CCO | inactive
14 | CCC(C)COC(C)=O (stereo not given) | inactive
15 | C[C@@H](CN(C)C)CN1c2ccccc2Sc2ccccc21 | 4.03 µM (active)
16 | C=COCC(C)C | inactive
17 | C=C(C)CCCC(C)CCO (stereo not given) | inactive
18 | CC(=O)OCC[N+](C)(C)C | inactive
19 | CC1(C)O[C@@H]2C[C@H]3[C@@H]4C[C@H](F)C5=CC(=O)C=C[C@]5(C)[C@H]4[C@@H](O)C[C@]3(C)[C@]2(C(=O)CO)O1 | inactive
20 | C[C@@H]1CC(=O)NN=C1c1ccc(NN=C(C#N)C#N)cc1 | 15 µM (active)

Row | Structure (SMILES) | Potency
21 | O=C1c2ccccc2C(=O)C1c1ccc(Br)cc1 | inactive
22 | CCCCCCCCOc1ccc(C(=O)O)cc1 | inactive
23 | CC=C(Cl)Cl | inactive
24 | CC(=O)Nc1ccc(C)cc1C | inactive
25 | CC(=O)NC1(c2cccc(F)c2)CCN(CC[C@@]2(c3ccc(Cl)c(Cl)c3)CN(c3ccccc3)C(=O)CO2)CC1 | 7.72 µM (active)
26 | O=C(Cn1ccnc1[N+](=O)[O-])NCCO | inactive
27 | O=C(CCc1ccc(O)cc1)c1c(O)cc(O)cc1O | 55.7 µM (active)
28 | Cc1ccc2c(Br)cc(Br)c(O)c2n1 | 26.6 µM (active)
29 | COc1ccccc1Oc1c(NS(=O)(=O)c2ccc(C(C)(C)C)cc2)nc(-c2ncccn2)nc1OCCO | inactive
30 | CC1(C)[C@H](C(=O)O)N2C(=O)C[C@H]2S1(=O)=O | inactive
31 | CC(CCC(=O)O)C(=O)O (stereo not given) | inactive
32 | CCCCCC[C@@H](O)C/C=C\CCCCCCCC(=O)OCC(O)CO (stereo not given in full) | inactive
33 | OCCOCC#CCOCCO | inactive
34 | Cc1cccc(N(C)C(=S)Oc2ccc3c(c2)CCC3)c1 | inactive
35 | C[C@@H]1CN(CCCn2c3ccccc3c3ccccc32)C[C@H](C)N1 | 10.6 µM (active)
36 | N#[N+]c1ccc2c(S(=O)(=O)[O-])cccc2c1O | inactive
37 | Nc1cccc2c1CN(C1CCC(=O)NC1=O)C2=O (stereo not given) | inactive
38 | Cc1cc(C)cc(N)c1 | inactive
39 | CO[C@]1(NC(=O)CSC(F)F)C(=O)N2C(C(=O)O)=C(CSc3nnnn3CCO)CO[C@H]21 | inactive
40 | c1ccc2c(c1)CCc1ccccc1N2 | inactive
